Drawing on PubChem BioAssay AID2098 (Broad Institute, 2009), this text covers activity change, negative = inhibition for 93 compounds.

Among all 300,000 compounds or so, about 2,300 (0.77%) were called active. For the sample, actives were picked, then their nearest neighbours and some compounds at random. Unmarked numbers belong to inactive results.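 Rule for the calls: active = more than half of replicate wells show activity change below -50%, luminescence cut by over half; inconclusive = some wells, but at most half, below -50%; inactive = no replicate well below -50%.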

A short description of the test: blocking HSF1-driven luciferase expression – cell-based, NIH3T3, luminescence, primary screen (AID 2098).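 Note: luciferase reports HSF-1 transcriptional activity via heat shock element; 0% = median of DMSO wells and -100% = zero luminescence signal.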 Conditions: NIH3T3-HGL HSE-luciferase, MG132-induced, luminescence 8 h; hits give low values; screened at 7.5 µM (by protocol).
With `CCN(CC(=O)Nc1ccc(NC(C)=O)cc1)C(=O)C1CC(=O)N(Cc2ccc(C)cc2)C1` (stereo not drawn), the activity change, negative = inhibition is -0.586%.

Turning to `COc1cccc(CN(C)CC(=O)NCc2ccccc2Cl)c1OC`, the activity change, negative = inhibition was -1.39%.

As to `Cc1ccc(S(=O)(=O)N(Cc2cccc([N+](=O)[O-])c2)C(=O)N2CCN(C)CC2)cc1`, the activity change, negative = inhibition is -0.764%.

As for `COc1ccc(C(=O)c2c3ccc([N+](=O)[O-])cc3[n+]([O-])n2CCCN)cc1`, the activity change, negative = inhibition was 13.3%.

As for `CCOC(=O)c1c(C)[nH]c2c1-c1ccccc1C(=O)C2=O`, the activity change, negative = inhibition is -91.5% (active).

Consider `Cc1cc(C(=O)OC(C)C(=O)NC2CCCCC2C)c(C)o1` (stereo not drawn), for which the activity change, negative = inhibition was 3.94%.

Turning to `COc1ccc(NC(=O)c2cc(-c3ccc(C)cc3)on2)cc1`, the activity change, negative = inhibition was -1.83%.

For the compound `Oc1ccc(/C=N/Nc2ccc(C(F)(F)F)cn2)cc1O`, the activity change, negative = inhibition was -78.4% (active).

Turning to `Cc1ccc(NC(=O)CN(C)C(=O)c2ccc(Br)o2)cc1`, the activity change, negative = inhibition is 0.545%.

Consider `CCC(C)N(C(=O)CSc1ncnc2c1cnn2-c1ccccc1)C1CCS(=O)(=O)C1` (stereo not drawn), for which the activity change, negative = inhibition is 0.752%.

As for `CCOc1ccc(N=C2NC(=O)S/C2=C\c2ccc(O)cc2)cc1`, the activity change, negative = inhibition is 8.7%.

For the compound `CCn1cc(CN2CCC(C(=O)Nc3cccc(-c4cccc(Cl)c4)c3)CC2)cn1`, the activity change, negative = inhibition was 13.5%.

As to `CCOC(=O)c1cc(NC(=O)c2cccnc2)ccn1`, the activity change, negative = inhibition is -72.9% (active).

On to `O=C(O)c1cccc(NC(=O)c2cc(-c3cccc(Cl)c3)nc3ccccc23)c1`, for which the activity change, negative = inhibition was -10.6%.

In the case of `COc1ccc(S(=O)(=O)N(C)CC(=O)N2CCCC2)cc1`, the activity change, negative = inhibition was 0.377%.

With `CS(=O)(=O)c1ccc(Cl)c(NC(=O)COC(=O)c2ncc(Cl)c(Cl)c2Cl)c1`, the activity change, negative = inhibition is 0.97%.

Regarding `CN(CC(=O)NCc1cccnc1)S(=O)(=O)c1cc(Cl)ccc1Cl`, the activity change, negative = inhibition was 1.42%.

As for `COc1ccc(-c2ccc3nnc(SCC(=O)Nc4ccc(NC(C)=O)cc4)n3n2)cc1`, the activity change, negative = inhibition is -1.23%.

With `O=C(CCCCCn1c(=S)[nH]c2cc3c(cc2c1=O)OCO3)N1CCN(c2ccc(F)cc2)CC1`, the activity change, negative = inhibition was 0.967%.

`COCCN1C=C2C(=O)C(C)(OC(=O)C3CCCC3)C(=O)C=C2C=C1c1ccsc1` (stereo not drawn): the activity change, negative = inhibition was 0.381%.

As to `COc1ccc(N(CC(=O)NC2CCCCCCC2)S(=O)(=O)c2c(C)nn(C)c2C)cc1`, the activity change, negative = inhibition is -60.7% (active).

Turning to `CC(C)N(C(=O)Cn1c(SCC(=O)N2CCN(c3ccccc3)CC2)nc2ccccc21)C(C)C`, the activity change, negative = inhibition is -10.4%.

Take `COc1ccc2c(c1)CCNC2Cc1ccc(OC)c(O)c1` (stereo not drawn): the activity change, negative = inhibition was 0.52%.

With `COc1ccc(CCNC(=O)Cc2ccc(C)cc2)cc1OC`, the activity change, negative = inhibition was -5.1%.

With `O=C(COc1ccccc1)Nc1ccc(C(=O)N2CCCC2)cc1`, the activity change, negative = inhibition was -3.01%.

With `COc1ccc(Cl)cc1C(=O)NNC(=S)NC1CCCC1`, the activity change, negative = inhibition is 6.56%.

Regarding `COc1ccc(Sc2nc(-c3ccccc3)ncc2OC)cc1`, the activity change, negative = inhibition was -4.54%.

On to `COc1cc(Cl)ccc1OCc1cc(C(=O)N(C)CCc2c(C)n[nH]c2C)no1`, for which the activity change, negative = inhibition was 11.4%.

Turning to `COC(=O)/C=C\C(=O)Nc1cccc([N+](=O)[O-])c1`, the activity change, negative = inhibition is -76.8% (active).

Regarding `O=C(NNC(=O)c1ccc(-c2ccccc2)cc1)Nc1ccccc1`, the activity change, negative = inhibition was -2.47%.

On to `CCc1cccc(NC(=O)COC(=O)C2CCN(c3ccc(C(F)(F)F)cn3)CC2)c1`, for which the activity change, negative = inhibition is -4.52%.

Turning to `Cc1nc2cc3c(cc2s1)OCO3`, the activity change, negative = inhibition was 3.71%.

For `COc1ccc(Nc2ncnc3sc(-c4ccccc4)cc23)c(OC)c1`, the activity change, negative = inhibition is -2.06%.

Regarding `Cc1cccc(N2CCN(C(c3ccc(N(C)C)cc3)c3nnnn3C(C)(C)C)CC2)c1C` (stereo not drawn), the activity change, negative = inhibition is -2.19%.

Regarding `CSc1nsc(NC(=O)Nc2ccccc2)n1`, the activity change, negative = inhibition was 4.05%.

With `Cc1ccc(/C=N/NC(=S)Nc2cccc(S(=O)(=O)N(C)C)c2)o1`, the activity change, negative = inhibition was -4.55%.

Take `COCOc1cc(O)c(C(=O)/C=C/c2ccc(OCOC)c(OCOC)c2)c(OCOC)c1`: the activity change, negative = inhibition is 23.1%.

For the compound `O=C(COc1ccccc1Cl)Nc1ccccc1C(=O)NC1CC1`, the activity change, negative = inhibition was 6.98%.

With `O=[N+]([O-])c1ccc(O)c(/C=N/Nc2ccccc2[N+](=O)[O-])c1`, the activity change, negative = inhibition is 2.12%.

In the case of `CN(C(=O)COC(=O)c1ccc(Br)o1)c1c(N)n(Cc2ccccc2)c(=O)[nH]c1=O`, the activity change, negative = inhibition is -3.83%.

As to `Cc1nc(-c2ccc(F)cc2)c(CC(=O)Nc2cccc(S(=O)(=O)N3CCOCC3)c2)s1`, the activity change, negative = inhibition was 4.76%.

`COc1ccccc1NC(=O)C(C)OC(=O)c1ccc(-n2cnnn2)cc1` (stereo not drawn): the activity change, negative = inhibition is -4.36%.

Regarding `Cc1ccc(CS(=O)(=O)c2ncc(Cl)c(C(=O)Nc3nnc(C)s3)n2)cc1`, the activity change, negative = inhibition is -63.4% (active).

Take `CCOc1ccccc1NS(=O)(=O)c1c[nH]c(C(=O)OC)c1`: the activity change, negative = inhibition was -51.6% (active).

Consider `COc1cccc(NC(=O)CC2C(=O)NCCN2C(=S)Nc2ccc(F)cc2)c1` (stereo not drawn), for which the activity change, negative = inhibition was 3.49%.

In the case of `O=C1CN(C(=O)COC(=O)c2cnc(Cl)c(Cl)c2)c2ccccc2N1`, the activity change, negative = inhibition was 6.76%.

Turning to `CC(C)N(Cc1nnc(-c2ccc(Cl)cc2)o1)C(=O)C1=COCCO1`, the activity change, negative = inhibition was -0.126%.

For `COc1ccc(CC(=O)OC(C)C(=O)Nc2ccc(S(N)(=O)=O)cc2)cc1` (stereo not drawn), the activity change, negative = inhibition was -3.68%.

`CCN1CCN(C(=O)/C=C\C(=O)O)CC1`: the activity change, negative = inhibition was -4.12%.

Take `COc1ccc(NC(=O)c2cc(-c3ccc(C)o3)nc3ccccc23)cc1`: the activity change, negative = inhibition is 8.98%.

In the case of `CC(CN1CCC(n2nccc2NC(=O)C2CCCC2)CC1)c1ccccc1` (stereo not drawn), the activity change, negative = inhibition is -6.86%.

As for `O=C(NNS(=O)(=O)c1ccc(F)cc1)c1cnccn1`, the activity change, negative = inhibition was 4.99%.

Take `CCOc1ccc(C2=CC(c3ccccc3)n3ncnc3N2)cc1` (stereo not drawn): the activity change, negative = inhibition was -4.36%.

As to `Cc1nc2ccc(C(=O)N(C)CC3CCCN(CCc4ccc(Cl)cc4)C3)cc2[nH]1` (stereo not drawn), the activity change, negative = inhibition was -3.74%.

In the case of `O=C(CSc1ncccn1)NC(=O)NCc1ccccc1`, the activity change, negative = inhibition is 2.98%.

Consider `Brc1ccc2nc(N3CCCC3)sc2c1`, for which the activity change, negative = inhibition is 22%.

For `CCCCN1C(N)=NC[C@@H]1CC1CCCCC1`, the activity change, negative = inhibition was -7.88%.

On to `Cc1nc2ccccc2c(=O)n1NC(=O)c1ccc(Cl)c([N+](=O)[O-])c1`, for which the activity change, negative = inhibition was 1.5%.

As to `Cc1cccc(NC(=O)c2nc(S(=O)(=O)Cc3ccccc3)ncc2Cl)c1`, the activity change, negative = inhibition is -83.8% (active).

With `Cc1ccc(OCC(=O)Oc2ccccc2[N+](=O)[O-])cc1`, the activity change, negative = inhibition was -1.37%.

Take `COc1ccc(Oc2c(Cl)cnn(-c3ccccc3)c2=O)cc1`: the activity change, negative = inhibition is -5.38%.

Take `COc1ccc(Nc2ncnc3ccc(Br)cc23)c(OC)c1`: the activity change, negative = inhibition is -71.5% (active).

For `Cc1cc(C(=O)COC(=O)C2CC2)c(C)n1-c1ccc(F)cc1`, the activity change, negative = inhibition is -71.9% (active).

Consider `CCCOc1ccc(Cl)cc1Nc1nc(NCCO)nc(N2CCCC2)n1`, for which the activity change, negative = inhibition is 1.49%.

`O=C(COc1cccc2c1CCNC2=O)NC1CCCCC1`: the activity change, negative = inhibition is -0.75%.

Take `C=CCSc1nnc2c(n1)-c1cccc3cccc-2c13`: the activity change, negative = inhibition was 3.46%.

Turning to `COc1cc(/C=N/n2c(C)n[nH]c2=S)ccc1OCc1ccccc1`, the activity change, negative = inhibition is -2.45%.

As to `OCCCNc1nccc(-c2cc(Nc3cccc(Cl)c3)ncn2)n1`, the activity change, negative = inhibition was -63.5% (active).

For `Cn1c(=N)n(CC(O)c2ccccc2)c2ccccc21` (stereo not drawn), the activity change, negative = inhibition is -64.8% (active).

For `Clc1ccc(Nc2ccc3ccccc3n2)cc1`, the activity change, negative = inhibition was 6.43%.

`O=C(NCC1(N2CCCCC2)CCCCC1)c1ccc(NS(=O)(=O)c2ccc(F)cc2)cc1`: the activity change, negative = inhibition was -3.19%.

For the compound `COc1ccc(S(=O)(=O)N2CCCC2CNC(=O)C(=O)NC2CC2)cc1` (stereo not drawn), the activity change, negative = inhibition was -3.82%.

Regarding `Cc1ccc(S(=O)(=O)NCCC(=O)OCC(=O)N(C)c2ccccc2)cc1`, the activity change, negative = inhibition was 7.6%.

With `Oc1c(C(c2ccccn2)N2CCOCC2)ccc2cccnc12` (stereo not drawn), the activity change, negative = inhibition was 39.3%.

For the compound `COC(=O)c1nc(NC(=O)c2ccc(C(C)(C)C)cc2)n[nH]1`, the activity change, negative = inhibition is -75.2% (active).

For `O=C(c1ccccc1)c1ccc(OCC(O)CN2CCCC2)cc1` (stereo not drawn), the activity change, negative = inhibition is -61.3% (active).

As for `CCCc1c(C(=O)Nc2ccc(F)cc2)cnn1-c1ccccc1`, the activity change, negative = inhibition is 6.52%.

`CSc1ncccc1C(=O)NC1CCCCCC1`: the activity change, negative = inhibition was -4.75%.

In the case of `COc1ccccc1C(=O)NCCC(=O)NC(C)CCc1ccccc1` (stereo not drawn), the activity change, negative = inhibition is 1.3%.

On to `CCN(CC)CCNC(=O)CCCCCn1c(=O)[nH]c2cc(C(=O)OC)ccc2c1=O`, for which the activity change, negative = inhibition was -8.49%.

As for `COC(=O)C1=C(C)Nc2ncnn2C1c1ccco1` (stereo not drawn), the activity change, negative = inhibition was 0.145%.

Turning to `CN(C)S(=O)(=O)c1ccc(N2CCCC2)c(C(=O)Nc2ccc(Br)cc2F)c1`, the activity change, negative = inhibition was 0.082%.

As for `Brc1ccc(C2=CC(c3ccco3)n3ncnc3N2)cc1` (stereo not drawn), the activity change, negative = inhibition was -56.9% (active).

As for `CC1CCN(c2c(NCc3ccc(C(=O)NCc4ccccc4)cc3)c(=O)c2=O)CC1`, the activity change, negative = inhibition was -69.2% (active).

Turning to `CN(c1ccc2nc3ccccc3c(=O)n2n1)C1CCCCC1`, the activity change, negative = inhibition was -86.8% (active).

Turning to `O=C(Nc1ncccc1O)c1ccc(C(=O)c2ccccc2)cc1`, the activity change, negative = inhibition is -2.64%.

As to `CCOC(=O)C1=C(c2ccc(OC)cc2)C(=O)c2ccccc2C1=O`, the activity change, negative = inhibition is 31.1%.

With `CN(/N=C/c1ccccc1)C(=S)c1ccccc1`, the activity change, negative = inhibition is -0.878%.

As to `C#CCNC(=O)[C@H](Cc1ccc(C(=O)c2ccccc2)cc1)NC(=O)OC(C)(C)C`, the activity change, negative = inhibition is 5.42%.

Regarding `Cc1ccnc(NS(=O)(=O)c2ccc(NC(=O)c3oc4ccccc4c3C)cc2)n1`, the activity change, negative = inhibition is -1.33%.

Take `CCOC(=O)c1cccc(NC(=O)C2CCN(c3ncnc4c3nc3n4CCCCC3)CC2)c1`: the activity change, negative = inhibition was -72.4% (active).

On to `COc1ccc(NC(=O)CN(C)C(=O)Cc2coc3cc(C)c(C)cc23)cc1`, for which the activity change, negative = inhibition is 7.31%.

Take `O=S(=O)(NCc1ccccn1)c1ccc(F)cc1`: the activity change, negative = inhibition was -83.2% (active).
